According to PubChem BioAssay (EPA / NIEHS):
Values joined by “and” are separate entries in the source; they are usually repeats but may differ in a detail not shown here. Equal values may be shown once. Inconclusive results are not listed. The source holds several records for some structures; these can differ, active in one and inactive in another. Active and inactive are the calls of the source. How the source made its calls, unless noted: active means hit-call score of the fitted dose curve at least 0.9, where 1 is the maximum; inactive means score below 0.9.

How the values were obtained:
[1] = biological target: human Thyroid Receptor alpha (THRa1), THRA (gene 7067) (UniProt P10827); assay: ATG_THRa1_TRANS: Attagene TRANS-FACTORIAL HepG2 Assay for human Thyroid Receptor alpha (THRa1) (AID 2283014; active means hit-call score of the fitted dose curve at least 0.9, where 1 is the maximum)
Chain of human Thyroid Receptor alpha (THRa1), THRA (gene 7067) (P10827 whole entry, looked up, the tested form may be a part): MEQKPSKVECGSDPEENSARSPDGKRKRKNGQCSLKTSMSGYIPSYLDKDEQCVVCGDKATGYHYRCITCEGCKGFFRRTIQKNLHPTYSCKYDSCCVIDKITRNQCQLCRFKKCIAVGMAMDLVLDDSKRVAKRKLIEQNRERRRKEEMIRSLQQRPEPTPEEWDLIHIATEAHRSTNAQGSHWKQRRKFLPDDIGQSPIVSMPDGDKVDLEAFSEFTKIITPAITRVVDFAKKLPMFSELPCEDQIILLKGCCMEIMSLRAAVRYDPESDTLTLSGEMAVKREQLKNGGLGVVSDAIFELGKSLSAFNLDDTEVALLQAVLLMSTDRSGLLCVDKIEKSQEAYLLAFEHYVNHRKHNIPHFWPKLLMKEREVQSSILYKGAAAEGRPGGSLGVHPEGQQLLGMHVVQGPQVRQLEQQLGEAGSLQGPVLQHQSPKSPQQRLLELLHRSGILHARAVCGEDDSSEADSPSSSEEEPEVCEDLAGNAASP
How it was run: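 HepG2 cells transiently transfected with multiplexed GAL4-UAS reporter units for exogenous chimeric THRa1-Gal4; reporter mRNA measured 24 h after dosing by RT-PCR, 6-FAM labelling, HpaI digestion and capillary electrophoresis. Gain-of-signal fitted versus DMSO baseline.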

[2] = read-out: E-selectin (Homo sapiens) (UniProt P16581); assay: BSK_3C_Eselectin: BioMAP Diversity Plus: 3C Assay for Eselectin Biomarker Activity (AID 2283015); settings: primary human endothelial cells (HUVEC); actives raise or lower the signal
How it was run: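 Primary human umbilical vein endothelial cells (3C system) were dosed with chemical and cell-surface E-selectin measured by ELISA 24 h later. Bidirectional curve fitting used DMSO as negative control and baseline.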

[3] = read-out: Interleukin-1 alpha (IL1a), IL1A (gene 3552); assay: BSK_BE3C_IL1a: BioMAP Diversity Plus: BE3C Assay for Interleukin-1 alpha (IL1a) Biomarker Activity (AID 2283016); settings: primary human bronchial epithelial cells; actives raise or lower the signal
How it was run: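 Human primary bronchial epithelial cells (BE3C system) were dosed with compound and IL-1a measured by ELISA 24 h later. Activity was fitted bidirectionally against DMSO baseline; cytotoxicity was tracked in parallel cultures by SRB total-protein staining.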

[4] = read-out: Monocyte Chemoattractant Protein-1 (MCP1), CCL2 (gene 6347); assay: BSK_3C_MCP1: BioMAP Diversity Plus: 3C Assay for Monocyte Chemoattractant Protein-1 (MCP1) Biomarker Activity (AID 2283017); settings: primary human endothelial cells (HUVEC); actives raise or lower the signal
How it was run: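 Primary human umbilical vein endothelial cells (3C system) were exposed to test chemical for 24 h, after which MCP-1 was quantified by ELISA. Activity was fitted bidirectionally against DMSO as negative control and baseline.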

[5] = read-out: Monocyte Chemoattractant Protein-1 (MCP1), CCL2 (gene 6347); assay: BSK_4H_MCP1: BioMAP Diversity Plus: 4H Assay for Monocyte Chemoattractant Protein-1 (MCP1) Biomarker Activity (AID 2283018); settings: primary human endothelial cells (HUVEC); actives raise or lower the signal
How it was run: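 Human umbilical vein endothelial cells (4H system) dosed with chemical; MCP-1 measured by ELISA 24 h after dosing. Bidirectional curve fitting against DMSO negative control as baseline; parallel SRB total-protein staining tracks overt cytotoxicity.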

[6] = read-out: Human Leukocyte Antigen - DR isotype (HLADR), HLA-DRA (gene 3122); assay: BSK_3C_HLADR: BioMAP Diversity Plus: 3C Assay for Human Leukocyte Antigen - DR isotype (HLADR) Biomarker Activity (AID 2283019); settings: primary human endothelial cells (HUVEC); actives raise or lower the signal
How it was run: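 Primary human umbilical vein endothelial cells (3C system) were dosed with compound and cell-surface HLA-DR was quantified by ELISA at 24 h. Activity was fitted bidirectionally against DMSO as negative control and baseline.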

[7] = read-out: Interleukin-8 (IL8), CXCL8 (gene 3576); assay: BSK_3C_IL8: BioMAP Diversity Plus: 3C Assay for Interleukin-8 (IL8) Biomarker Activity (AID 2283020); settings: primary human endothelial cells (HUVEC); actives raise or lower the signal
How it was run: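 Primary human umbilical vein endothelial cells (3C system) were exposed to test chemical for 24 h, then IL-8 was quantified by ELISA. Responses were fitted bidirectionally against DMSO vehicle as baseline.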

[8] = read-out: Monokine induced gamma interferon (MIG), CXCL9 (gene 4283); assay: BSK_3C_MIG: BioMAP Diversity Plus: 3C Assay for Monokine induced gamma interferon (MIG) Biomarker Activity (AID 2283021); settings: primary human endothelial cells (HUVEC); actives raise or lower the signal;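 on AC50: MIG protein level measured by immunoassay in the treated endothelial cultures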
How it was run: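 Primary human umbilical vein endothelial cells in the 3C system were exposed to chemical for 24 h, after which MIG was quantified by ELISA. Activity was fitted bidirectionally against DMSO as negative control and baseline.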

[9] = biological target: human Vitamin D Receptor (VDR), VDR (gene 7421) (UniProt P11473); assay: ATG_VDR_TRANS: Attagene TRANS-FACTORIAL HepG2 Assay for human Vitamin D Receptor (VDR) (AID 2283022; active means hit-call score of the fitted dose curve at least 0.9, where 1 is the maximum)
Chain of human Vitamin D Receptor (VDR), VDR (gene 7421) (P11473 whole entry, looked up, the tested form may be a part): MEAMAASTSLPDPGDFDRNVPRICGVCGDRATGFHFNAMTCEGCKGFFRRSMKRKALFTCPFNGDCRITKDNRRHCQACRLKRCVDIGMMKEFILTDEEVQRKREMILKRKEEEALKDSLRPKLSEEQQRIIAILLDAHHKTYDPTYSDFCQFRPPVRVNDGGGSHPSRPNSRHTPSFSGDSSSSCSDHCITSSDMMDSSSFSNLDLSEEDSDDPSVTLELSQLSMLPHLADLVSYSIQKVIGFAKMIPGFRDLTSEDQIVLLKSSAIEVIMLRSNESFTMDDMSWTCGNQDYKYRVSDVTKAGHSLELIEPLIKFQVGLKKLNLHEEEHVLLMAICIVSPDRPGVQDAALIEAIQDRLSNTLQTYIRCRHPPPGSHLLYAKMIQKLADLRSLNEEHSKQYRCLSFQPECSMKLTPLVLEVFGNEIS
How it was run: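 HepG2 cells were transiently transfected with multiple GAL4-UAS reporter units, so signal reflects exogenous chimeric receptor-Gal4 activity. After 24 h compound exposure, reporter mRNA was measured by RT-PCR, fluorescent labelling and capillary electrophoresis, fitted for gain of signal versus DMSO.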

[10] = BSK_3C_SRB: Viability Assessment in the BioMAP Diversity Plus: 3C Assay (AID 2283023); settings: primary human endothelial cells (HUVEC);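 further: fitted both ways against DMSO so a hit may be signal rise or drop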
How it was run: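 Primary human umbilical vein endothelial cells in the 3C system were read 24 h after compound dosing. Total protein was stained with 0.1% sulforhodamine B after 10% TCA fixation and read at 560 nm, with bidirectional fitting against DMSO as baseline.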

Measured: AC50

Chain of E-selectin (Homo sapiens) (P16581 whole entry, looked up): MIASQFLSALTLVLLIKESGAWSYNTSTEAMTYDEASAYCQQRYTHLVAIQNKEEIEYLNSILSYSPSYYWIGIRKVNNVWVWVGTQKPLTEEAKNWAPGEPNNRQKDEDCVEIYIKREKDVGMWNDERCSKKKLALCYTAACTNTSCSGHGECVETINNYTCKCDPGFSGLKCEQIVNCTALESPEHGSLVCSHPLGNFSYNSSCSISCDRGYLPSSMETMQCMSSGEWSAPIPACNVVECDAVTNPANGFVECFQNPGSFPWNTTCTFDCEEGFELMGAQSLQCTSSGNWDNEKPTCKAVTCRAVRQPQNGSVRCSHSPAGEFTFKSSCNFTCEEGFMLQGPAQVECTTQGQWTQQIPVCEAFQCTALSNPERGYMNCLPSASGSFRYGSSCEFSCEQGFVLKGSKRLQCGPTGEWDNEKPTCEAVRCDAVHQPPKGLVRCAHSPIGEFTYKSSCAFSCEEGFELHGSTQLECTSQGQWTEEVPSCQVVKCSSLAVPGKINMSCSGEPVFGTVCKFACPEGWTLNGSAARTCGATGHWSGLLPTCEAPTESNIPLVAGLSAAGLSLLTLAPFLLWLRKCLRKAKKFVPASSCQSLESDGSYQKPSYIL

CN(C)c1ccccc1
inactive: all assays above

Clc1ccc(C(c2ccc(Cl)cc2)C(Cl)(Cl)Cl)cc1
inactive: [1] | [3] | [9]
active: [2] 29.2 µM | [4] 26.9 µM | [6] 25.8 µM | [7] 22.7 µM | [8] 34.5 µM

CCNS(=O)(=O)C(F)(F)C(F)(F)C(F)(F)C(F)(F)C(F)(F)C(F)(F)C(F)(F)C(F)(F)F
active: [3] 44.5 µM and 21.9 µM | [4] 51.4 µM | [6] 14.6 µM and 6.07 µM | [10] 43.4 µM and 44.3 µM
inactive: [1] | [2] | [3] | [4] | [6] | [8] | [9] | [10]

CCCCCCCCCCCCCN1CC(C)OC(C)C1 (stereo unspecified)
not listed: [5] | [9] | [10]
inactive: all other assays above

CN(C)C(=O)Nc1ccc(Cl)cc1
not listed: [9] | [10]
inactive: all other assays above

O=[N+]([O-])c1ccc(Oc2ccc(Cl)cc2Cl)cc1
active: [2] 20 µM | [4] 27.8 µM | [5] 10.3 µM | [6] 30.5 µM | [7] 20 µM | [10] 31.2 µM
inactive: [1] | [3] | [8] | [9]

C[C@]12C=CC3=C4CCC(=O)C=C4CC[C@H]3[C@@H]1CC[C@@H]2O
active: [2] 9.4 µM | [6] 20 µM
inactive: [1] | [3] | [4] | [5] | [8]

Nc1ccc(Cl)cc1N
active: [2] 3.48 µM | [6] 5.99 µM
not listed: [10]
inactive: all other assays above

OCCCl
inactive: all assays above

Nc1ccc(Cc2ccc(N)cc2)cc1
not listed: [7]
inactive: all other assays above

c1ccc2c(c1)-c1cccc3cccc-2c13
not listed: [7]
inactive: all other assays above

CNC(=O)Oc1cccc2c1OC(C)(C)C2
inactive: all assays above

ClCCOCCCl
not listed: [9]
inactive: all other assays above

ClC1=C(Cl)[C@]2(Cl)[C@H]3[C@H]([C@@H]4C=C[C@H]3C4)[C@@]1(Cl)C2(Cl)Cl
inactive: [1] | [3] | [9]
active: [2] 30.9 µM | [4] 32.2 µM | [5] 24.2 µM | [6] 24.9 µM | [7] 28.8 µM | [8] 37.3 µM | [10] 26 µM

c1ccc(NNc2ccccc2)cc1
not listed: [7] | [10]
inactive: all other assays above

O=P(OCCCl)(OCCCl)OCCCl
not listed: [7] | [9] | [10]
inactive: all other assays above

[O-][Cl+]O
not listed: [7] | [9] | [10]
inactive: all other assays above

CCN(CC)N=O
not listed: [9]
inactive: all other assays above

c1ccc2c(c1)oc1ccccc12
not listed: [9]
inactive: all other assays above

Nc1ccc([N+](=O)[O-])cc1
inactive: all assays above

CCOC(=O)[C@]1(c2ccccc2)Oc2ccccc2[C@@H]1N
active: [4] 13.4 µM | [6] 27.6 µM | [10] 24.7 µM
not listed: [7]
inactive: all other assays above

C1=Cc2cccc3cccc1c23
inactive: all assays above

CCC[CH2][Sn]([Cl])([CH2]CCC)[CH2]CCC
active: [2] 0.148 µM | [3] 0.148 µM | [4] 0.148 µM | [5] 3.62 µM | [6] 0.148 µM | [8] 0.148 µM | [9] 1.92 µM | [10] 0.148 µM
inactive: [1]

OCCCBr
not listed: [5] | [10]
inactive: all other assays above

[As]#[In]
not listed: [7] | [9]
inactive: all other assays above

[Cl-].[Cl-].[Hg+2]
active: [2] 36.7 µM | [3] 31 µM | [5] 30.7 µM | [6] 30 µM | [8] 30.9 µM
inactive: [1] | [4] | [9]

O=[N+]([O-])C(Br)(CO)CO
active: [2] 32.6 µM | [4] 30.5 µM | [5] 28.9 µM | [6] 16.5 µM | [7] 35.8 µM | [8] 34.9 µM
inactive: [1] | [3] | [9]

O=C(O)C1C2CCC(O2)C1C(=O)O (stereo unspecified)
active: [2] 18.6 µM | [10] 24.4 µM
not listed: [5] | [7]
inactive: all other assays above

Cc1ccc([N+](=O)[O-])cc1
not listed: [5] | [7]
inactive: all other assays above

CN(C)[C@@H]1C(=O)C(C(N)=O)=C(O)[C@@]2(O)C(=O)C3=C(O)c4c(O)cccc4[C@@](C)(O)[C@H]3C[C@@H]12
not listed: [5] | [9]
inactive: all other assays above

O=C(Nc1ccccc1)c1ccccc1I
not listed: [5] | [7] | [9]
inactive: all other assays above

CCCSC(=O)N(CCC)CCC
not listed: [5] | [7]
inactive: all other assays above

COc1cc(C=O)cc2c1[C@H](COC(N)=O)[C@]1(OC(C)=O)ON2C[C@H]2[C@@H]1N2C(C)=O
active: [2] 10.8 µM | [3] 2.63 µM | [4] 6.85 µM | [5] 3.22 µM | [6] 15.9 µM | [7] 11.9 µM | [8] 29.2 µM | [10] 6.86 µM

Nc1ccc(N=Nc2ccccc2)cc1
active: [10] 20 µM
not listed: [1]
inactive: all other assays above

CCCCCCCCn1sccc1=O
active: [2] 12.6 µM | [3] 8.59 µM | [4] 9.73 µM | [5] 8.07 µM | [6] 5.11 µM | [7] 12.4 µM | [8] 11.6 µM

Cc1cc(N=Nc2ccccc2C)ccc1N
active: [4] 10.8 µM | [6] 27.5 µM | [7] 20 µM
not listed: [5] | [10]
inactive: all other assays above

Cc1cccc(N)c1N
active: [2] 30.3 µM | [6] 25.9 µM
not listed: [5] | [9]
inactive: all other assays above

CC(C)(OOC(C)(C)c1ccccc1)c1ccccc1
active: [2] 26.1 µM | [4] 15.8 µM | [5] 26.5 µM | [6] 24.6 µM | [7] 29.8 µM | [8] 29.3 µM
inactive: [3] | [9]

CN(C)c1ccc(C(=O)c2ccc(N(C)C)cc2)cc1
active: [4] 2.3 µM | [6] 20 µM | [7] 2.55 µM | [10] 3.55 µM
not listed: [1]
inactive: all other assays above

N#CC(Br)(Br)C(N)=O
not listed: [5] | [7] | [10]
inactive: all other assays above

COC(=O)c1ccccc1N
not listed: [5]
inactive: all other assays above

ClC1=C(Cl)C2(Cl)C3C(Cl)C=CC3C1(Cl)C2(Cl)Cl (stereo unspecified)
active: [2] 26.8 µM | [3] 28.6 µM | [4] 30 µM | [5] 24.1 µM | [6] 22.7 µM | [7] 32.7 µM | [8] 35.7 µM

Nc1cc(Cl)cc(C(=O)O)c1Cl
not listed: [5] | [9]
inactive: all other assays above

Cn1cc(-c2ccccc2)c(=O)c(-c2cccc(C(F)(F)F)c2)c1
not listed: [1] | [9] | [10]
inactive: all other assays above

CO[C@@H]1[C@H](OC(=O)NC(=O)CCl)CC[C@]2(CO2)[C@H]1[C@@]1(C)O[C@@H]1CC=C(C)C
active: [2] 5.16 µM | [6] 8.98 µM
not listed: [5] | [10]
inactive: all other assays above
